Laboratory results from PubChem BioAssay AID743245 (National Center for Advancing Translational Sciences (NCATS), 2014).
This is one part of the list. Results filed as inconclusive are left out. Calls of active or inactive are those of the source. Calls follow the shape of the dose curve; as a rule, active = well fitted inhibition curve with a large enough effect; inconclusive = small, poorly fitted or top-dose-only effect; inactive = flat fitted curve, though single readings scatter.

Target: ATP-dependent Clp protease proteolytic subunit (Bacillus subtilis (strain 168)) (UniProt P80244)
Sequence (P80244 whole entry, looked up): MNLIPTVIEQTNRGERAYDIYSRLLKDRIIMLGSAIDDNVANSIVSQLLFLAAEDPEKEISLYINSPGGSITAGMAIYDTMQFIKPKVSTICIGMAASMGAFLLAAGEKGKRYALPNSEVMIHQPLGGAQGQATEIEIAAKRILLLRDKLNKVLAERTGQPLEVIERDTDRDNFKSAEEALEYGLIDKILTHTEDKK
Test: qHTS Assay for Activators of ClpP: Hit Validation of Inhibitors; also: nearly all actives have a fitted effect of over 70% in size
Conditions: purified B. subtilis ClpP, FRET-FV substrate cleavage, 20 min; series mostly up to 57.5 µM; activity change, negative = inhibition: at the top concentration
Source text: The Clp protease proteolytic subunit (ClpP) is the core unit of the Clp complex belonging to the peptidase family S14 that hydrolyzes protein into small peptides in the presence of ATP and magnesium. It is ubiquitously expressed and is the major protease in bacteria. […] Unlike common antibiotics that simply interfere with the essential enzyme activity, ADEP binding activates the ClpP core in the absence of the regulatory Clp-ATPases leading to uncontrolled proteolysis and eventually cell death. Activators binding to the docking site on ClpP can also block formation of the ClpXP and ClpA/C-P holoenzyme complexes interfering with the normal biological functions of ClpP and thus have the potential to become new anti-microbials. To identify activators of ClpP, a FRET based quenching reversal assay was developed using a purified B. subtilis ClpP and a decapeptide substrate (FRET-FV). The FRET-FV is tagged with a fluorescent molecule amino benzoic acid (donor) at the N-terminus and a nitrotyrosine quencher (acceptor) at the C-terminus. FRET-FV cleaves upon activation of ClpP with ADEP treatement and reverses the quenching effect of the nitrotyrosine causing an increase in fluorescence emission signal at 430nm. This assay was used to screen the Molecular Libraries Small Molecule Repository (MLSMR). NIH Molecular Libraries Probe Production Centers Network [MLPCN] NIH Chemical Genomics Center [NCGC] MLPCN Grant: MH095569 Assay Submitter (PI): Michael Maurizi, National Cancer Institute
Two and a half microL/well of purified enzyme solution (final concentrations 10 microg/mL B. subtilis ClpP in 100 mM Tris/HCl pH8, 100 mM KCl, 0.05% low protease BSA, 2.5% glycerol, 0.01% Tween-20 buffer) was dispensed into 1536-well assay plates (Greiner, black solid, medium-binding plates) with Aurora Discovery BioRAPTR Flying Reagent Dispenser (FRD, Beckton-Dickenson). Compound solution (23 nL) was transferred to the assay plate using Kalypsys pin tool equipped with a 1536-pin tool. One and a half microL/well substrate solution (final concentrations 3 microM FRET-FV substrate in 100 mM Tris/HCl pH8, 100 mM KCl, 0.05% low protease BSA, 2.5% glycerol, 0.01% Tween-20 buffer) was then added for a total of 4 microL final reaction volume. FRET signals at time 0 and after 20 min room temperature incubation were obtained using the PerkinElmer Envision plate reader with 320nm excitation and 430nm emission filters. Delta FRET value (Time 20 - Time 0) was calculated and normalized to the delta FRET value of positive control ADEP (5.8 microM final concentration) and negative control DMSO and no enzyme wells.
% is scaled to controls: 0 for no effect and ±100 for the full control effect; potency is read from the fitted curve at half-maximal effect.

Potency, active:
Fc1cc(F)c2nc(Nc3nc4c(F)cccc4s3)sc2c1 4.85 µM, O=C(Nc1ccc2oc(-c3ccc4ccccc4c3)nc2c1)c1cccs1 10.9 µM, Cc1cccc(-c2oc3ccc(-c4ccc5c(c4)OCO5)cc3c2C#Cc2cncn2C)c1 24.3 µM, CN(C(=O)c1cc2c(=O)n3ccccc3nc2s1)C1CCCCC1 13.7 µM, CC(C)n1c(-c2cccs2)nc2ccccc21 21.7 µM, COc1ccc(CCNC(=O)c2ccc3c(c2)sc2nc(-c4ccc(C)cc4)cn23)cc1OC 27.3 µM, COc1ccccc1NC(=O)c1oc2ccccc2c1NC(=O)COc1ccccc1OC 21.7 µM, Cc1nc2sc(C)c(C)n2c(=O)c1S(=O)(=O)NCCc1ccc(Cl)cc1 24.3 µM, COc1ccccc1CNC(=O)c1ccccc1NC(=O)c1nsc2ccccc12 24.3 µM, CCOC(=O)N1CCN(C(=O)c2ccc3nc4cc(Cl)ccc4c(=O)n3c2)CC1 27.3 µM, CCOc1ccc(-c2nnc(-c3ccco3)o2)cc1 21.7 µM

Activity change, negative = inhibition, inactive:
CCOc1ccc(-c2cc(C)n3nc(C(=O)Nc4ccc(C)c(C)c4)cc3n2)cc1 0.34%, CCN(CCCNC(=O)c1cc2c(=O)n(CC)c3ccccc3c2s1)Cc1ccccc1 -0.109%, Cc1cccc(NC(=O)c2nnn(CC(=O)Nc3ccc(C(C)C)cc3)c2N)c1C -4.1%, CCCCn1c(=O)c2oc3ccccc3c2n(CC(=O)Nc2ccccc2OC)c1=O -3.85%, CCCCN(C)c1ccc([N+](=O)[O-])cc1 -1.43%, COc1ccc(CNC(=O)COC(=O)CCS(=O)(=O)c2ccc(C)cc2)cc1OC -0.566%, COc1cc2[nH]c(=O)n(Cc3ccc(C(=O)NCc4ccc(C)cc4)cc3)c(=O)c2cc1OC -21.1%
